In PubChem BioAssay (EPA / NIEHS) one finds AC50 and outcome data, which are given here for 14 compounds.

The structures appear in SMILES notation. The source made the active and inactive calls. How the source made its calls: active means hit-call score of the fitted dose curve at least 0.9, where 1 is the maximum; inactive means score below 0.9. *1 amine or outer side, *2 acyl side, *3 side chain or, on linkers, in order; H or OH if unused. Where a SMILES comes first, the peptide text is derived from it. Bridges are numbered along the chain shown (N, C = ends). Roman numbers before positions name the chains, in order. [ ]: non-standard residue; d: D form. Actinocin(9to1) = Cc1c2oc3c(C)ccc(C(=O)[*:1])c3nc-2c(C(=O)[*:2])c(N)c1=O; NMeV = CN[C@H](C(=O)O)C(C)C; Sar = CNCC(=O)O

The assay concerns Brachyury (BRA) Protein Expression, Deisenroth Lab, TBXT (gene 6862). The assay is described as follows: CCTE_Deisenroth_DEVTOX-GLR_legacy_Bra: (Legacy) CCTE's DevTox GLR-Endo Assay Evaluation of Brachyury (BRA) Protein Expression, Deisenroth Lab (AID 2284329). Here is the method:
CCTE_Deisenroth_DEVTOX-GLR_legacy assay is a cell-based, multiplex-readout assay that uses RUES2-GLR, a human pluripotent cell line, with measurements taken at 48 hours after chemical dosing in a 384-well microplateCCTE_Deisenroth_DEVTOX-GLR_legacy_Bra is one of 4 assay components calculated from the CCTE_Deisenroth_DEVTOX-GLR_legacy assay that measures an increase in the percentage of cells in an […] state. It is designed to make measurements of inducible reporter a form of fluorescent protein induction as detected with optical fluorescence microscopy. Percentage Bra+ cells are determined by calculating the number of Bra+ cells divided by cell count. A cell is Bra+ if the cell Bra mean intensity is 5x BMAD above the pluripotent control median cell Bra mean. The assay endpoint was analyzed with bidirectional fitting with the 0.2% DMSO control median percent Bra in the DEVTOX-GLR assay subtracted.Data from the assay component CCTE_Deisenroth_DEVTOX-GLR_legacy_Bra was analyzed into 1 assay endpoint. This assay endpoint, CCTE_Deisenroth_DEVTOX-GLR_legacy_Bra, was analyzed in the positive analysis fitting direction relative to DMSO as the negative control and baseline activity. Using a type of inducible reporter, gain-of-signal activity can be used to understand changes in gene expression. Furthermore, this assay endpoint can be referred to as a secondary readout, because this assay has produced multiple assay endpoints where this one serves as a measure of mesoderm differentiation. To generalize the intended target to other relatable targets, this assay endpoint is annotated to the transcription factor intended target family, where the subfamily is T-box protein.
All assay protocols are aligned to the DevTox GLR-Endo assay workflow. Cells are seeded into 384-well microplates for 24 hours prior to initiating differentiation in defined media for a total duration of 48 hours. A total of two chemical exposures are administered in 24-hour intervals during the 48-hour differentiation period. At the assay termination point, cells are fixed and stained with a fluorescent dye demarcating the nucleus. High-content imaging is used to acquire brightfield and fluorescent channel images across 5 fields per well. Cell identification and mean biomarker fluorescence intensities are calculated with image analysis software to determine the total cell counts for viability assessment and the biomarker expression frequency for each lineage-dependent assay. A typical experimental design tests a 10-point concentration series (1 nM - 200 uM) for 28 compounds in single technical replicate. Assay plate controls include non-differentiated pluripotent cells (baseline control), lineage-specific differentiated cells (differentiation control), and DMSO solvent exposed differentiated cells (solvent control). Experiments typically comprise a minimum of four experimental replicates (n=4).
Usually AC50 stands for the concentration giving half of the maximal activity seen. `Cc1nc(Nc2ncc(C(=O)Nc3c(C)cccc3Cl)s2)cc(N2CCN(CCO)CC2)n1`: the AC50 was 3.19 µM (active).

For the compound `CCN(CC)CCNC(=O)c1c(C)[nH]c(/C=C2\C(=O)Nc3ccc(F)cc32)c1C`, the half-maximal activity concentration (AC50) is 6.88 µM (active).

As for `CNC(=O)c1cc(Oc2ccc(NC(=O)Nc3ccc(Cl)c(C(F)(F)F)c3)cc2)ccn1`, the concentration at half-maximal activity (AC50) was 0.815 µM (active).

`Cc1ccc(NC(=O)c2ccc(CN3CCN(C)CC3)cc2)cc1Nc1nccc(-c2cccnc2)n1`: the AC50 was 20.1 µM (active).

Take `O=c1[nH]c(=O)n([C@H]2C[C@H](O)[C@@H](CO)O2)cc1Br`: the concentration at half-maximal activity (AC50) is 11.7 µM (active).

Regarding `CC1=C(/C=C/C(C)=C/C=C/C(C)=C\C(=O)O)C(C)(C)CCC1`, the AC50 is 100 µM (active).

As for `Nc1cccc2c1CN(C1CCC(=O)NC1=O)C2=O` (centres undefined), the outcome was inactive.

Take `COc1cc2c(Nc3ccc(Br)cc3F)ncnc2cc1OCC1CCN(C)CC1`: the AC50 is 8.49 µM (active).

Regarding `Cc1c2oc3c(C)ccc(C(=O)N[C@@H]4C(=O)N[C@H](C(C)C)C(=O)N5CCC[C@H]5C(=O)N(C)CC(=O)N(C)[C@@H](C(C)C)C(=O)O[C@@H]4C)c3nc-2c(C(=O)N[C@@H]2C(=O)N[C@H](C(C)C)C(=O)N3CCC[C@H]3C(=O)N(C)CC(=O)N(C)[C@@H](C(C)C)C(=O)O[C@@H]2C)c(N)c1=O` (I: T[dV]P[Sar][NMeV] / II: T[dV]P[Sar][NMeV]; ester I:1-I:C, II:1-II:C; linker I:N-II:N via Actinocin(9to1)), the AC50 was 0.00154 µM (active).

On to `COc1cc2ncnc(Nc3ccc(F)c(Cl)c3)c2cc1OCCCN1CCOCC1`, for which the concentration at half-maximal activity (AC50) is 8.42 µM (active).

Regarding `CCCCCN=C(N)N/N=C/c1c[nH]c2ccc(OC)cc12`, the call was inactive.

For the compound `CN1CCN2c3ccccc3Cc3ccccc3C2C1` (centres undefined), the half-maximal activity concentration (AC50) is 52.7 µM (active).

For the compound `O=C1Cc2cc(CCN3CCN(c4nsc5ccccc45)CC3)c(Cl)cc2N1`, the AC50 was 3.94 µM (active).

Take `O=C(c1ccc(F)cc1)C1CCN(CCn2c(=O)[nH]c3ccccc3c2=O)CC1`: the outcome was inactive.
